Results filed as inconclusive are left out. Active and inactive are the calls of the source. How the source made its calls: active means hit-call score of the fitted dose curve at least 0.9, where 1 is the maximum; inconclusive means response in the unintended direction; inactive means score below 0.9.
What was measured:
[1] = ArunA_NOG_NucleusCount: ArunA Biomedical's Neurite Outgrowth (NOG) Assay for Nucleus Count (AID 2283756)
Summary of the method: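 Human H9-derived differentiated neurons were exposed for 48 h right after seeding. Hoechst-stained nuclei gated by size and intensity were counted by automated high-content imaging as viable neurons. Loss of signal vs DMSO.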

[2] = ArunA_NOG_NeuriteLength: ArunA Biomedical's Neurite Outgrowth (NOG) Assay for Neurite Length (AID 2283757)
Summary of the method: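 Differentiated human H9-derived neurons were exposed for 48 h from seeding, then stained with Hoechst and βIII-tubulin. Automated high-content imaging gave total neurite length per valid neuron, counting processes >10 um. Loss of signal was scored versus DMSO.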

[3] = ArunA_NOG_NeuritesPerNeuron: ArunA Biomedical's Neurite Outgrowth (NOG) Assay for Neurites Per Neuron (AID 2283758)
Summary of the method: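 Differentiated human H9-derived neurons exposed to chemicals for 48 h from seeding, then stained with Hoechst and βIII-tubulin/DyLight 488. Automated imaging counted neurites (processes >10 um) per valid neuron; loss of signal versus DMSO scored.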

[4] = biological target: Luciferin 4-monooxygenase (Photinus pyralis) (UniProt P08659); assay: CCTE_Simmons_QuantiLum_inhib_2: CCTE's Firefly Luciferase Inhibition Assay, Simmons Lab (AID 2283767);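 on AC50: potency for inhibitors that lower luciferase luminescence relative to DMSO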
Summary of the method: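 Luminescence loss relative to DMSO vehicle defines inhibition; detection reagent containing 150 uM D-luciferin and 147 uM dATP (final, pH 7.8) is injected immediately before each read. Enzyme is preincubated with an 8-point titration (5 nM–87.5 uM final) for 30 min at 37C.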

[5] = ACEA_AR_agonist_AUC_viability: ACEA Biosciences xCELLigence Real-Time Cell Analysis on Androgen Receptor Agonism for Viability (AID 2283775);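 on AC50: viability read 80 hours after compound addition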
Summary of the method: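 Real-time impedance tracking of 22Rv1 growth, readings every 5 min for 5 h then hourly; area-under-curve viability endpoint at 80 hours, relative to DMSO. Compounds at eight concentrations, 1:4 steps, top 100 uM, n = 2.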

[6] = ACEA_AR_antagonist_AUC_viability: ACEA Biosciences xCELLigence Real-Time Cell Analysis on Androgen Receptor Antagonism for Viability (AID 2283776);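 further: 22Rv1 human prostate cancer cells growing on impedance electrode plates; hits lower the growth signal relative to DMSO meaning cytotoxicity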
Summary of the method: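 22Rv1 prostate cells, continuous dosing up to 100 uM final (0.5% DMSO max), duplicate plates. Growth measured by impedance; AUC at 80 h, loss of signal vs DMSO.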

[7] = ACEA_ER_AUC_viability: ACEA Biosciences xCELLigence Real-Time Cell Analysis on Estrogen Receptor Agonism for Viability (AID 2283782);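 further: continuous compound exposure with impedance area under curve over 80 h; hit means loss of impedance signal meaning reduced cell growth or viability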
Summary of the method: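 T-47D; phenol red-free RPMI1640 + 10% CS-FBS; 8 conc., 1:4 serial, max 100 uM final, ≤0.5% DMSO; n = 2; continuous exposure; impedance monitored to 80 h post-dose; AUC vs DMSO.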

[8] = STM_H9_NormalizedViability: Cytotoxicity Assessment at 120 hours in the Stemina devTOX quickPredict H9 human embryonic stem cell (hESC)-based Assay (AID 2283784)
Summary of the method: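 Pluripotent H9 cells dosed, fresh medium plus compound q24h → cell layer read by CellTiter-Fluor → RFU blank-corrected, normalized to DMSO 0.1% mean. Loss-of-signal fit, DMSO as baseline.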

[9] = ArunA_NOG_BranchPointsPerNeurite: ArunA Biomedical's Neurite Outgrowth (NOG) Assay for Branch Points Per Neurite (AID 2283759)
Summary of the method: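 Automated image analysis traced neurites (processes >10 um) from valid cell bodies after Hoechst and βIII-tubulin staining. hNN cells from H9 embryonic stem cells, 48 h exposure. Fitted bidirectionally against DMSO.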

[10] = biological target: AR (gene 367) (UniProt P10275); assay: ACEA_AR_antagonist_80hr: ACEA Biosciences xCELLigence Real-Time Cell Analysis on Androgen Receptor Antagonism for Proliferation (AID 2283787);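 further: 22Rv1 human prostate cancer cells with growth followed by electrical impedance; hits lower the impedance growth signal relative to DMSO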
Summary of the method: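 Growth-kinetic antagonist readout in 22Rv1 cells, taken 80 h after continuous compound exposure. Activity fitted as signal loss relative to DMSO negative control.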

[11] = biological target: AR (gene 367) (UniProt P10275); assay: ACEA_AR_agonist_80hr: ACEA Biosciences xCELLigence Real-Time Cell Analysis on Androgen Receptor Agonism for Proliferation (AID 2283783);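 further: hits increase impedance growth signal above DMSO baseline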
Summary of the method: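 Androgen-driven proliferation in 22Rv1 cells is tracked as electrical impedance, taken 80 h after continuous exposure to compound (eight concentrations, 1:4 steps, maximum 100 uM final). Activity is fitted in the positive direction with DMSO as baseline.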

[12] = system: zebrafish Androgen Receptor (AR), gene 100005148; assay: ATG_zfAR_XSP1: Attagene TRANS-FACTORIAL Multi-Species (XSP1) HepG2 Assay for zebrafish Androgen Receptor (AR) (AID 2283771)
Summary of the method: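 HepG2 cells were transiently transfected with a zebrafish AR-GAL4 reporter system and partially stimulated with 3 nM 6-alpha-fluorotestosterone. Reporter mRNA was measured after 24 h dosing by RT-PCR with capillary electrophoresis, and gain-of-signal was fitted relative to DMSO.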

[13] = biological target: zebrafish Estrogen Receptor (ESR1), esr1 (gene 259252) (UniProt P57717); assay: ATG_zfER1_XSP1: Attagene TRANS-FACTORIAL Multi-Species (XSP1) HepG2 Assay for zebrafish Estrogen Receptor (ESR1) (AID 2283772)
Summary of the method: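 Transfect HepG2 with GAL4-UAS multi-reporter constructs; treat 24 h (medium carries 3 nM 6-alpha-fluorotestosterone); extract RNA, reverse-transcribe, PCR-amplify, FAM-label, digest with HpaI; resolve by capillary electrophoresis and compare against DMSO baseline.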

[14] = system: zebrafish Estrogen Receptor (ESR2B), gene 317733; assay: ATG_zfER2b_XSP1: Attagene TRANS-FACTORIAL Multi-Species (XSP1) HepG2 Assay for zebrafish Estrogen Receptor (ESR2B) (AID 2283773)
Summary of the method: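 Gain-of-signal endpoint relative to DMSO: reporter transcript levels quantified by RT-PCR and capillary electrophoresis after 24 h compound exposure of HepG2 cells expressing a zebrafish ER2b-Gal4 chimera.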

[15] = system: frog Estrogen Receptor (ESR2), gene 100174814; assay: ATG_frER2_XSP1: Attagene TRANS-FACTORIAL Multi-Species (XSP1) HepG2 Assay for frog Estrogen Receptor (ESR2) (AID 2283774)
Summary of the method: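 Transactivation of an exogenous receptor-Gal4 fusion is tracked in transfected HepG2 cells via induced reporter transcript levels. After 24 h treatment, RT-PCR with capillary electrophoresis quantifies signal gain over DMSO.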

[16] = biological target: GAL4 Transcription Factor (Internal Marker), GAL4 (gene 855828) (UniProt P04386); assay: ATG_GAL4_XSP1: Attagene TRANS-FACTORIAL Multi-Species (XSP1) HepG2 Assay for GAL4 Transcription Factor (Internal Marker) (AID 2283789)
Summary of the method: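 HepG2 cells transiently transfected with multiplexed GAL4-UAS reporter units were exposed for 24 h with 3 nM 6-alpha-fluorotestosterone present. Reporter mRNA was quantified by RT-PCR, FAM labelling, HpaI digestion and capillary electrophoresis; background-control readout, gain-of-signal versus DMSO.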

[17] = ATG_M_19_XSP1: Attagene TRANS-FACTORIAL Multi-Species (XSP1) HepG2 Assay for M19 Transcription Factor (Internal Marker) (AID 2283798)
Summary of the method: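 HepG2 cells transiently transfected with multiplexed GAL4-UAS reporter units, dosed 24 h with 3 nM 6-alpha-fluorotestosterone present for partial AR stimulation. Reporter mRNA measured by RT-PCR with capillary electrophoresis; gain-of-signal fitted relative to DMSO.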

[18] = ATG_M_32_XSP1: Attagene TRANS-FACTORIAL Multi-Species (XSP1) HepG2 Assay for M32 Transcription Factor (Internal Marker) (AID 2283799)
Summary of the method: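 HepG2 cells transiently transfected with multi-species TRANS reporter units, dosed 24 h with 3 nM 6-alpha-fluorotestosterone present. Internal-marker reporter mRNA quantified by RT-PCR and capillary electrophoresis; positive-direction fit versus DMSO.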

[19] = biological target: Peroxisome proliferator-activated receptor gamma (Homo sapiens) (UniProt P37231); assay: ATG_hPPARg_XSP1: Attagene TRANS-FACTORIAL Multi-Species (XSP1) HepG2 Assay for human Peroxisome Proliferator-activated Receptor gamma (PPARg) (AID 2283800)
Summary of the method: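 HepG2 cells transiently transfected with GAL4-UAS reporter units carrying chimeric NR-Gal4 proteins; 3 nM 6-alpha-fluorotestosterone present. After 24 h dosing, reporter mRNA quantified by RT-PCR and capillary electrophoresis; gain of signal relative to DMSO.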

[20] = system: zebrafish Peroxisome Proliferator-activated Receptor gamma (PPARg), gene 557037; assay: ATG_zfPPARg_XSP1: Attagene TRANS-FACTORIAL Multi-Species (XSP1) HepG2 Assay for zebrafish Peroxisome Proliferator-activated Receptor gamma (PPARg) (AID 2283801)
Summary of the method: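 HepG2 cells transiently transfected with GAL4-UAS reporter units including a zebrafish PPARg–GAL4 chimera, dosed 24 h with 3 nM 6-alpha-fluorotestosterone present. Reporter mRNA quantified by RT-PCR, FAM labelling, HpaI digestion and capillary electrophoresis; induction versus DMSO.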

Measured: AC50

Chain of AR (gene 367) (P10275 whole entry, looked up): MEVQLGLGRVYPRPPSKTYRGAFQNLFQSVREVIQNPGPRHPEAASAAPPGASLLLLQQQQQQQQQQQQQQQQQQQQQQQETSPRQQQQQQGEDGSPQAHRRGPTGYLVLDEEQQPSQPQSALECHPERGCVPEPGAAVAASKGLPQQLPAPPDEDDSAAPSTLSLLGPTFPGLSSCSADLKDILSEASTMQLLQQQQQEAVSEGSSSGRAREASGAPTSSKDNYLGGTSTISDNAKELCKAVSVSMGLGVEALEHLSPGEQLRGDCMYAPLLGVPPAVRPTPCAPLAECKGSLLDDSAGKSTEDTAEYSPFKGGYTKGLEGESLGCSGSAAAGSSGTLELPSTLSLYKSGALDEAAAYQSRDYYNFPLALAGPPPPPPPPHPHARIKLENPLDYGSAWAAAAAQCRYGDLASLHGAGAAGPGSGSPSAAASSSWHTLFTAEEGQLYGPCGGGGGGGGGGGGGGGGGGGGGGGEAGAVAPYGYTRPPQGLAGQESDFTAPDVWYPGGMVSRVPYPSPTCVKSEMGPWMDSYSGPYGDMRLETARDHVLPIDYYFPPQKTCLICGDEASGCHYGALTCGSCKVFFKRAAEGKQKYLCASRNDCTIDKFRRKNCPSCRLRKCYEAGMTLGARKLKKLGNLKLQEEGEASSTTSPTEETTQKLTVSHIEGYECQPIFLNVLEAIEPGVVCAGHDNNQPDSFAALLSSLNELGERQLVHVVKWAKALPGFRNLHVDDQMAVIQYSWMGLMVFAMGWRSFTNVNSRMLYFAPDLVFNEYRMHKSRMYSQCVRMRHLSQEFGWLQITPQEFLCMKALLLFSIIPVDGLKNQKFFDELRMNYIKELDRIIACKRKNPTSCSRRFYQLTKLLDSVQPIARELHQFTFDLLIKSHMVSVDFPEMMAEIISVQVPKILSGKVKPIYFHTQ
Chain of Luciferin 4-monooxygenase (Photinus pyralis) (P08659 whole entry, looked up): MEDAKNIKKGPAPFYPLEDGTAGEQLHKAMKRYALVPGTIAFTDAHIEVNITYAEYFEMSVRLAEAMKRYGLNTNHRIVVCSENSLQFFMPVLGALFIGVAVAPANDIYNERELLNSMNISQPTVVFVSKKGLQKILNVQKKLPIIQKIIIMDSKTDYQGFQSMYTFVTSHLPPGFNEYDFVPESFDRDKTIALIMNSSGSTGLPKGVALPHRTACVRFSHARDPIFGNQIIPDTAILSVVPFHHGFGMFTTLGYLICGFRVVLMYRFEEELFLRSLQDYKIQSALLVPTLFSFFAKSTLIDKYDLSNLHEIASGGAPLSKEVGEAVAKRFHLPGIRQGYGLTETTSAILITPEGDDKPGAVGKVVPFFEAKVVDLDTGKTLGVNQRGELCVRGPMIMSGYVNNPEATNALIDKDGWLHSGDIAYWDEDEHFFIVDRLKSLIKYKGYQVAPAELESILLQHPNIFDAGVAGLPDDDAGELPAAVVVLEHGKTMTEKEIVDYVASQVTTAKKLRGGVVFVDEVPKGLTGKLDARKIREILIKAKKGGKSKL
Chain of GAL4 Transcription Factor (Internal Marker), GAL4 (gene 855828) (P04386 whole entry, looked up, the tested form may be a part): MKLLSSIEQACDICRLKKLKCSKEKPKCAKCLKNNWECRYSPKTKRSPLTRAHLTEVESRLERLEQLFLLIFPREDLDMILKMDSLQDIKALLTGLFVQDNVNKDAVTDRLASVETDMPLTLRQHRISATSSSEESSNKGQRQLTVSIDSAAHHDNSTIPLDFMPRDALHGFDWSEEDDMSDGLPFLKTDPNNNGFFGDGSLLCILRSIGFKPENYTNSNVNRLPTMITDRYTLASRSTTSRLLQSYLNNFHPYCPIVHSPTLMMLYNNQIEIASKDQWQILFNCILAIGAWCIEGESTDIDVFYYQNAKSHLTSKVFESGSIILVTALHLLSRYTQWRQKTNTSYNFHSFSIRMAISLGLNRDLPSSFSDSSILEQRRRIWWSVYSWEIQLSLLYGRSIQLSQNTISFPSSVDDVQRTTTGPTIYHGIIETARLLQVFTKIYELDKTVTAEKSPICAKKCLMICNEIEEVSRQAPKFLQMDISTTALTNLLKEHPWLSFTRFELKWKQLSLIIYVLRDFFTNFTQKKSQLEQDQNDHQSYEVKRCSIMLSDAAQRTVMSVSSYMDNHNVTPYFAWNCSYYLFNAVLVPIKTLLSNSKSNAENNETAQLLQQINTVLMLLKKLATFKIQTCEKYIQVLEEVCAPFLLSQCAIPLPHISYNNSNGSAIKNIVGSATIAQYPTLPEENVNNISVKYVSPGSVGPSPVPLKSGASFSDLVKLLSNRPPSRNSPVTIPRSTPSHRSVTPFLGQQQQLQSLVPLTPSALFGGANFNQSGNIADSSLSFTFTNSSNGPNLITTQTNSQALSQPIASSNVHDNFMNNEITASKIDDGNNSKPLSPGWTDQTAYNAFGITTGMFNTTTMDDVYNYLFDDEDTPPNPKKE
Chain of zebrafish Estrogen Receptor (ESR1), esr1 (gene 259252) (P57717 whole entry, looked up, the tested form may be a part): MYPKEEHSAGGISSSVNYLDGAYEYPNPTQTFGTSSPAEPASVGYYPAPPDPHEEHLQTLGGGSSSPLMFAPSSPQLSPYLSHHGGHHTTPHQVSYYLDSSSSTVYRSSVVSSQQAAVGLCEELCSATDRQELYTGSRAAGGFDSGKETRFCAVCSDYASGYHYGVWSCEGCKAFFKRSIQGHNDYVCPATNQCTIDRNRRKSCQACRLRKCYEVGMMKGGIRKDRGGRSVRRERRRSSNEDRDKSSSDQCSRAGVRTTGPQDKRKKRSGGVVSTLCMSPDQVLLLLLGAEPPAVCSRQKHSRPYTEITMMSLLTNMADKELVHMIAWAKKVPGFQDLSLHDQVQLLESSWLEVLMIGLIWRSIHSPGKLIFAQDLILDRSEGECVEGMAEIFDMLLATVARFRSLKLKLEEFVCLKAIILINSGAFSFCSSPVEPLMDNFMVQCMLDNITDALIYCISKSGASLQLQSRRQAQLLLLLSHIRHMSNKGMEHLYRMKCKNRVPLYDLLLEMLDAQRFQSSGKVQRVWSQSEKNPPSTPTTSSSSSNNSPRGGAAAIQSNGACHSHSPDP
Chain of Peroxisome proliferator-activated receptor gamma (Homo sapiens) (P37231 whole entry, looked up, the tested form may be a part): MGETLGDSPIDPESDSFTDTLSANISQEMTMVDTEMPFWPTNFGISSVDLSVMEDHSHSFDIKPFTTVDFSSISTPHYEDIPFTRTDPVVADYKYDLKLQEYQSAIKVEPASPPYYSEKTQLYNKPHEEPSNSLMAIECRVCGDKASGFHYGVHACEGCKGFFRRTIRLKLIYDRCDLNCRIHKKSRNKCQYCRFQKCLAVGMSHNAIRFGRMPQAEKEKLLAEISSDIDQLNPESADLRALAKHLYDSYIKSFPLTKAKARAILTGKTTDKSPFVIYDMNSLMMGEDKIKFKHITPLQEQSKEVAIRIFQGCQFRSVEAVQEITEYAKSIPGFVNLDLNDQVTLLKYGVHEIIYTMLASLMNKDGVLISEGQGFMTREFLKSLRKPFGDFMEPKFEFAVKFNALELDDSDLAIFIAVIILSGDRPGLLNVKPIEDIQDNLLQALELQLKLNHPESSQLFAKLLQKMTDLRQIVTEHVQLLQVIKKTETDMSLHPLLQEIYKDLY

CCCCC(CC)COC(=O)CC(C(=O)OCC(CC)CCCC)S(=O)(=O)O (stereo unspecified)
inactive: [1] | [2] | [3] | [8]
active: [4] 13.1 µM | [5] 88.4 µM | [6] 85.2 µM | [7] 67.3 µM

Oc1ccc2ccccc2c1N=Nc1ccccc1
active: [4] 12.6 µM | [8] 0.992 µM
inactive: [9] | [6]

Cc1ccc(N(C)C)cc1
inactive: [4] | [5] | [6] | [10]

CN[C@H]1CC[C@@H](c2ccc(Cl)c(Cl)c2)c2ccc(S(N)(=O)=O)cc21
active: [4] 10.7 µM | [5] 15.2 µM | [6] 15.7 µM | [7] 10.9 µM | [10] 13.1 µM

Cc1cc(NC(=O)C(=O)O)cc(C)c1Oc1ccc(O)c2c1CCC2
inactive: [1] | [6] | [11] | [8] | [10]
active: [4] 79.3 µM

Nc1nc(N)c2nc(CNc3ccc(C(=O)N[C@@H](CCC(=O)O)C(=O)O)cc3)cnc2n1
active: [7] 40.1 µM
inactive: [4] | [5]

C[C@]12C=CC(=O)C=C1CC[C@@H]1[C@@H]2C(=O)C[C@@]2(C)[C@H]1CC[C@]2(O)C(=O)CO
inactive: [4] | [6]

CC(C)(C)c1cc(O)c(C(C)(C)C)cc1O
active: [14] 186 µM | [5] 66.3 µM | [19] 160 µM
inactive: [4] | [12] | [13] | [15] | [6] | [16] | [17] | [18] | [20]

CCOc1ccc2c(c1)C(C)=CC(C)(C)N2
inactive: [4] | [7] | [11]
active: [5] 79.8 µM | [6] 89.5 µM | [10] 72.2 µM

COc1ccc(C)cc1N
inactive: [4] | [5] | [6] | [7] | [10]

OC[C@@H](O)[C@@H](O)[C@H](O)[C@H](O)CO
inactive: [3] | [6] | [8]
active: [1] 50 µM | [9] 9.92 µM

Nc1ccc(S(=O)(=O)c2ccc(N)cc2)cc1
inactive: [4] | [5]

O=c1c(O)c(-c2ccc(O)c(O)c2)oc2cc(O)cc(O)c12
inactive: [8]
active: [2] 9.45 µM | [3] 7.94 µM | [9] 8.06 µM | [4] 53.8 µM | [5] 17.8 µM

CN1CCCC1=O
inactive: [4] | [5] | [6]

Nc1ccccc1N
active: [4] 24.8 µM | [6] 24.2 µM | [8] 2.01 µM
inactive: [5] | [7]

CCCCc1ccc2c(n1)[C@@H](c1ccc(OC)cc1C[C@H](C)C(=O)O)[C@H](C(=O)O)[C@H]2c1ccc2c(c1)OCO2
inactive: [1] | [9] | [5] | [8]
active: [6] 19.9 µM

COc1cc(S(=O)(=O)O)c(C)cc1N=Nc1c(O)ccc2cc(S(=O)(=O)O)ccc12
inactive: [6]
active: [4] 10.7 µM

Cc1ccc(C)c(O)c1C
inactive: [4] | [5] | [6] | [7] | [10]

Cc1cc(=O)[nH]c(=S)[nH]1
inactive: [5] | [7]
active: [4] 53.8 µM | [6] 9.94 µM

COC(=O)c1ccc(O)cc1
inactive: [5] | [8]
active: [1] 13.7 µM | [2] 18.1 µM | [3] 17.4 µM | [9] 14.8 µM | [6] 12.7 µM

CC1=C(/C=C/C(C)=C/C=C/C(C)=C/CO)C(C)(C)CCC1
inactive: [4] | [7] | [8]
active: [5] 72.2 µM | [6] 79.8 µM

CCNc1cccc(C)c1
inactive: [4] | [5] | [6] | [7]

CNC(=O)[C@H]1O[C@@H](n2cnc3c(NCc4cc(Cl)ccc4OCc4cc(C)no4)ncnc32)[C@H](O)[C@@H]1N
inactive: [4] | [5] | [6] | [7] | [10]

CC=Cc1ccc(O)c(OC)c1
inactive: [4]
active: [5] 50 µM | [6] 19.3 µM

CCCc1cc(=O)[nH]c(=S)[nH]1
inactive: [1] | [2] | [3] | [9] | [4] | [6] | [8]

C=CCc1ccc(O)c(OC)c1
inactive: [4] | [5] | [6]

Cc1oc(-c2ccccc2)nc1CCOc1cccc2c1ccn2CCC(=O)O
active: [5] 68.8 µM | [6] 65.7 µM
inactive: [4] | [7] | [8]

Source: PubChem BioAssay (EPA / NIEHS)
